For 30 molecules, Inhibition results are on record in ChEMBL document CHEMBL1157539, “Thousands of chemical starting points for antimalarial lead identification” (Nature, 2010).

Holding throughout (assay type): functional
In assay [1] the test system is Plasmodium falciparum. The experiment in a line: GSK_TCMDC: Inhibition of Plasmodium falciparum 3D7 in whole red blood cells, using parasite LDH activity as an index of growth. Test compounds present at 2uM.
Assay [2] relates to Plasmodium falciparum. The experiment in a line: GSK_TCMDC: Inhibition of Plasmodium falciparum Dd2 in whole red blood cells, using parasite LDH activity as an index of growth. Test compounds present at 2uM.
The test system of another assay is HepG2. The experiment in a line: GSK_TCMDC: Percent inhibition of human HepG2 cell line. Test compounds present at 10uM.

Where “and” joins values, the source holds several entries; their conditions need not be identical. Identical values can stand only once.

In general, Inhibition refers to how much of the control response was suppressed. With `O=C(/C=C/c1ccc(Cl)c(Cl)c1)NC1CCC(CN2CCC(c3c[nH]c4cc(C(F)(F)F)ccc34)CC2)CC1` (stereo not given), the Inhibition with Plasmodium falciparum [1] is 100% and 98%; with Plasmodium falciparum [2], 38% and 85%.

`CCC(C)(C)NC(C)C(O)c1ccc(C(F)(F)F)cc1.Cl` (stereo not given): the Inhibition in the assay on Plasmodium falciparum [1] is 97%; in the assay on Plasmodium falciparum [2] it was 90%.

With `C#CCOc1ccc(CC(C)NCC(O)c2cccc(C(F)(F)F)c2)cc1` (stereo not given), the Inhibition was 93% and 90% in the assay with Plasmodium falciparum [1]; 84% and 74% in the assay on Plasmodium falciparum [2].

On to `CN1CC(c2ccc(Cl)c(Cl)c2)OC1=N.I` (stereo not given), for which the Inhibition with Plasmodium falciparum [1] was 99%; in the assay on Plasmodium falciparum [2], 3%.

With `CN1CC=C(c2c[nH]c3ccc(C(=O)c4nccs4)cc23)CC1`, the Inhibition came to 89% with Plasmodium falciparum [1] and 73% in the assay with Plasmodium falciparum [2].

For the molecule `O=C(/C=C/c1ccc(Cl)c(Cl)c1)NCCCCCN1C2CCC1CC(c1c[nH]c3ccccc13)C2` (stereo not given), the figures for the Inhibition in the assay with Plasmodium falciparum [1], with Plasmodium falciparum [2] and with HepG2 were 98%, 4% and 54%, respectively.

For `Br.CCCCCCCSc1ccc(CC(C)NCC(O)c2cccc(Cl)c2)cc1` (stereo not given), the Inhibition worked out at 100% with Plasmodium falciparum [1], 99% in the assay on Plasmodium falciparum [2] and 94% with HepG2.

Turning to `CC[C@H]1CN2CC[C@H]1C[C@H]2[C@H](O)c1cc(/C=C/c2ccccc2)nc2ccc(OC)cc12`, the Inhibition in the assay with Plasmodium falciparum [1] was 99%; in the assay with Plasmodium falciparum [2], 99%; in the assay on HepG2, 16%.

Regarding `CN(c1cc(NC(=O)c2ccc(F)cc2)ccn1)C1CCN(Cc2cccc(O)c2)CC1.O=C(O)C(F)(F)F`, the Inhibition was 100% in the assay with Plasmodium falciparum [1], 82% with Plasmodium falciparum [2] and 3% in the assay on HepG2.

As for `COc1ccc(CN2CCN(CCOC(c3ccccc3)c3ccccc3)CC2)c(O)c1`, the values for the Inhibition in the assay with Plasmodium falciparum [1], with Plasmodium falciparum [2] and in the assay on HepG2 were 96%, 84% and 19%, respectively.

As to `Cc1cccc2c(C3CCN(CC4CCC(NC(=O)/C=C/c5ccc(Cl)c(Cl)c5)CC4)CC3)c[nH]c12` (stereo not given), the Inhibition with Plasmodium falciparum [1] stood at 92%; in the assay on Plasmodium falciparum [2], 49%; in the assay with HepG2 it was 97%.

Regarding `CC(C)CNCc1ccc(-c2ccc(CN(C(=O)Nc3ccccc3)C3CCN(Cc4ccccc4)CC3)cc2)cc1.O=C(O)C(F)(F)F`, the Inhibition was determined as 100% in the assay on Plasmodium falciparum [1], 61% with Plasmodium falciparum [2] and 27% with HepG2.

As for `O=C(/C=C/c1cc(C(F)(F)F)ccc1F)NC1CCC(CN2CCC(c3c[nH]c4ccccc34)CC2)CC1` (stereo not given), the Inhibition in the assay with Plasmodium falciparum [1] turned out to be 100%; in the assay with Plasmodium falciparum [2], 66%; in the assay with HepG2, 5%.

Regarding `O=C(/C=C/c1ccc(Cl)c(Cl)c1)N1CCC(CN2CCC(c3c[nH]c4ccc(NS(=O)(=O)c5cccs5)cc34)CC2)CC1`, the Inhibition came out at 100% in the assay on Plasmodium falciparum [1], 100% in the assay with Plasmodium falciparum [2] and 17% in the assay on HepG2.

Take `CC[C@H]1CN2CC[C@@H]1C[C@H]2[C@H](O)c1cc(-c2ccccc2)nc2ccc(O)cc12.Cl`: the Inhibition in the assay on Plasmodium falciparum [1] is listed as 99%; in the assay on Plasmodium falciparum [2], 99%; in the assay on HepG2, 14%.

In the case of `O=C(CCCCCc1ccccc1)NC1CCC(CN2CCC(c3c[nH]c4ccccc34)CC2)CC1` (stereo not given), the results for the Inhibition in the assay with Plasmodium falciparum [1], in the assay on Plasmodium falciparum [2] and in the assay on HepG2 were 86%, 5% and 34%, respectively.

Regarding `CC[C@H]1CN2CC[C@H]1C[C@@H]2[C@@H](O)c1ccnc2ccc(OC)cc12.Cl`, the Inhibition turned out to be 100% in the assay with Plasmodium falciparum [1], 95% with Plasmodium falciparum [2] and 0% in the assay on HepG2.

In the case of `COc1nc(N)ncc1C(=O)NC1CN2CCC1CC2` (stereo not given), the Inhibition with Plasmodium falciparum [1] is 92%; in the assay with Plasmodium falciparum [2] it was 0%; in the assay with HepG2, 26%.

As for `COC(=O)/C=C/c1ccc(CC(C)NCC(O)c2cccc(Br)c2)cc1` (stereo not given), the values for the Inhibition with Plasmodium falciparum [1], in the assay with Plasmodium falciparum [2] and in the assay on HepG2 were 97%, 93% and 2%, respectively.

Turning to `COc1ccc(CCNCc2ccc3nc(N)cc(C)c3c2)cc1`, the values for the Inhibition in the assay on Plasmodium falciparum [1], with Plasmodium falciparum [2] and with HepG2 were 100%, 86% and 23%, respectively.

In the case of `Cc1[nH]c2ccccc2c1C1=CCN(CCCCCNC(=O)/C=C/c2ccc(Cl)c(Cl)c2)CC1`, the values for the Inhibition in the assay on Plasmodium falciparum [1], in the assay on Plasmodium falciparum [2] and with HepG2 were 97%, 89% and 28%, respectively.

In the case of `O=C(Nc1ccc(CN2CCC(c3c[nH]c4ccc(O)cc34)CC2)cc1)c1ccc(-c2ccccc2)cc1`, the Inhibition in the assay on Plasmodium falciparum [1] stood at 100%; in the assay with Plasmodium falciparum [2] it was 100%; in the assay with HepG2, 33%.

Take `COc1ccc(OC)c(CNCC(O)c2cc(C(F)(F)F)cc(C(F)(F)F)c2)c1` (stereo not given): the Inhibition is 92% in the assay with Plasmodium falciparum [1], 100% in the assay with Plasmodium falciparum [2] and 7% with HepG2.

In the case of `O=C(C=Cc1ccc(F)c(Br)c1)NC1CCC(CN2CCC(c3c[nH]c4ccccc34)CC2)CC1` (stereo not given), the Inhibition with Plasmodium falciparum [1] is 100%; in the assay on Plasmodium falciparum [2], 67% and 50%; with HepG2, 28% and 39%.

`Cc1ccc(CC(C)NCC(O)c2cccc(C(F)(F)F)c2)cc1.O=C(O)/C=C/C(=O)O` (stereo not given): the values for the Inhibition in the assay on Plasmodium falciparum [1], in the assay on Plasmodium falciparum [2] and with HepG2 were 100%, 54% and 5%, respectively.

`CCN1CCC(N2CCC(n3c(C)nc4cc(C(F)(F)F)ccc43)CC2)CC1`: the Inhibition was determined as 93% in the assay on Plasmodium falciparum [1], 16% in the assay on Plasmodium falciparum [2] and 6% with HepG2.

As for `CN1CCC(COC(=O)C(O)(c2ccccc2)c2ccccc2)C1` (stereo not given) [TRICLAZATE], the Inhibition in the assay with Plasmodium falciparum [1] is 98%; in the assay on Plasmodium falciparum [2] it was 4%; in the assay with HepG2, 0%.

For the molecule `O=C(/C=C/c1ccc(O)cc1)NC1CCC(CN2CCC(c3c[nH]c4ccccc34)CC2)CC1` (stereo not given), the Inhibition with Plasmodium falciparum [1] was 99%; in the assay with Plasmodium falciparum [2], 51%; in the assay with HepG2, 21%.

Regarding `O=C(/C=C/c1ccc(Cl)cc1)NC1CCC(CN2CCC(c3c[nH]c4ccccc34)CC2)CC1` (stereo not given), the Inhibition in the assay on Plasmodium falciparum [1] was 99% and 100%; in the assay on Plasmodium falciparum [2], 90% and 67%; with HepG2, 40% and 39%.

As to `CN1CCN(c2ccc3[nH]c(-c4ccc5[nH]c(-c6ccc(O)cc6)nc5c4)nc3c2)CC1.Cl.O`, the figures for the Inhibition in the assay on Plasmodium falciparum [1], in the assay with Plasmodium falciparum [2] and in the assay with HepG2 were 99%, 100% and 0%, respectively.
